The nature of assay [1]: HepG2 liver cancer cell viability effects, profiling panel, resazurin fluorescence, 24 h, PK04 Diversity Set (AID 1172). To be noted: higher = more signal.
A short description of assay [2]: basal S. cerevisiae growth modulation, no modifier, primary screen, OD600, strain BY4716, 24 h, basal condition (AID 1173). To be noted: OD600, 24 h, higher = more signal, called active from +8 up or from −8 down.
A short description of assay [3]: MM1S myeloma cell viability, profiling panel, resazurin fluorescence, basal, 24 h, PK04 Diversity Set (AID 1174).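 Further: MM1S multiple myeloma cell line.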 The note with it: higher = more signal, called active from +8 up or from −8 down. In general terms: Alamar Blue is a resazurin reagent that responds to reducing activity.
The target of assay [4] is Dihydroorotate dehydrogenase (quinone), mitochondrial (Plasmodium falciparum (isolate 3D7)) (UniProt Q08210). Briefly: PfDHODH enzyme inhibitors, primary screen, biochemical, C-terminal His tag, absorbance 600 nm (AID 1175).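 Further: recombinant parasite enzyme with a five histidine tag at its C terminus.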 The note with it: DCIP absorbance 600 nm, higher = more signal, called active from +8 up or from −8 down.
Sequence of Dihydroorotate dehydrogenase (quinone), mitochondrial (Plasmodium falciparum (isolate 3D7)) (Q08210 whole entry, looked up): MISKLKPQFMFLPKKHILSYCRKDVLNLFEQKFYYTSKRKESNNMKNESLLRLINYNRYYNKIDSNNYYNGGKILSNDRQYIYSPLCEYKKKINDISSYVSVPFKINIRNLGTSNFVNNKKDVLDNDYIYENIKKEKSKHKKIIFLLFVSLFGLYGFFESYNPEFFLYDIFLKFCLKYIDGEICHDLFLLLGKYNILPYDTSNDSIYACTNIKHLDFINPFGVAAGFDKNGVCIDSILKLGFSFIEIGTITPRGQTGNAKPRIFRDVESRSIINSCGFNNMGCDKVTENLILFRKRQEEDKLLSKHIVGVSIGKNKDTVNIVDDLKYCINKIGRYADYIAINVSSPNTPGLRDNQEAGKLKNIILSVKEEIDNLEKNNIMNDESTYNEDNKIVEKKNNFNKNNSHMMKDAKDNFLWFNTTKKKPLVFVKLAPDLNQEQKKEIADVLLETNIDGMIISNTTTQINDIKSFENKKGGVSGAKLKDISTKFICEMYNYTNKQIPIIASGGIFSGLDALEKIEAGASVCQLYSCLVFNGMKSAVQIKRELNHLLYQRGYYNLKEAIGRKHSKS
A short description of assay [5]: P. aeruginosa biofilm formation inhibitors, primary screen, strain PAO1, LB-PBS medium, absorbance 600 nm (AID 1176). To be noted: P. aeruginosa PAO1 growth/biofilm, A600, 12 h; higher = more signal.
Assay [6] is described as follows: S. cerevisiae RM11-1a growth modifiers, primary screen, strain RM11-1a, OD600, basal, 24 h (AID 1177).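 Further: cultures grown under basal conditions with no added stressor.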 The note with it: OD600, 24 h, higher = more signal, called active from +8 up or from −8 down.
Assay [7] is described as follows: E. coli acrAB mutant growth effects, primary screen, E. coli filamentation inducers, strain DRC39, OD650, 24 h (AID 1178).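 Further: growth measured as culture turbidity by optical density at 650 nm.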 The note with it: higher = more signal, called active from +8 up or from −8 down.
Assay [8] is described as follows: E. coli acrAB mutant growth effects, primary screen, E. coli filamentation inducers, strain DRC39, OD650, 48 h (AID 1179).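 Further: screen aims at cell division blockers that make cells filament.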 To be noted: E. coli DRC39 delta-acrAB growth, higher = more signal, called active from +8 up or from −8 down.
A short description of assay [9]: RPMI8226 myeloma cell viability, profiling panel, resazurin fluorescence, basal, 24 h, PK04 Diversity Set (AID 1180).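 Further: RPMI8826 multiple myeloma cell line at 5000 cells per well.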 To be noted: higher = more signal.
Assay [10] has as its target E3 ubiquitin-protein ligase XIAP (Homo sapiens) (UniProt P98170). Briefly: XIAP binders, primary screen, biophysical, small-molecule microarray, fluorescence 635 nm (AID 1181).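 Further: score merges 667 nm emission and signal to noise over triplicate slides.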 To be noted: small-molecule microarray binding, higher = more signal.
In assay [11] the test system is XIP peptide (Xip251-270) binding. Put plainly: small-molecule binders of XIP peptide, primary screen, biochemical, small-molecule microarray, fluorescence 635/667 nm, 0.1 µg/mL protein (AID 1182). The note with it: fluorescent protein binding, 635 nm, higher = more signal, called active from +8 up or from −8 down.
Another assay relates to XIP peptide (Xip251-270). Put plainly: small-molecule binders of XIP peptide, primary screen, biochemical, small-molecule microarray, fluorescence 635/667 nm, 0.5 µg/mL protein (AID 1183). The note with it: small-molecule microarray binding, fluorescence 635 nm; higher = more signal.
The nature of assay [12]: Plasmodium falciparum growth inhibition, primary screen, strain 3D7, DAPI fluorescence, 100 nL (AID 1184).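 Further: parasites grown inside human red blood cells in medium with human serum.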 The note with it: P. falciparum 3D7 growth, 3 d, higher = more signal.
Assay [13] addresses Homeobox protein Hox-A13 (Mus musculus) (UniProt Q62424). Put plainly: inhibitors of HoxA13-DNA binding, primary screen, biochemical, fluorescence polarization, labeled oligonucleotide (AID 1185). To be noted: 15 min, higher = more signal, called active from +8 up or from −8 down.
Assay [14] can be described thus: inhibitors of hydroxyurea-induced Chk1 phosphorylation, primary screen, imaging, HeLa, phospho-Chk1 antibody, percent positive cells (AID 1186). To be noted: hydroxyurea-induced phospho-Chk1 immunofluorescence imaging, higher = more signal.
Assay [15] can be described thus: inhibitors of hydroxyurea-induced Chk1 phosphorylation, primary screen, imaging, HeLa, phospho-Chk1 nuclear intensity (AID 1187). The note with it: hydroxyurea-induced phospho-Chk1 immunofluorescence imaging, higher = more signal.

Z-score and composite z-score data for 10 compounds are collected here from PubChem BioAssay.

Activity calls are given as the source filed them. Unless noted, how the calls were made is not given here.

Sequence of Homeobox protein Hox-A13 (Mus musculus) (Q62424 whole entry, looked up): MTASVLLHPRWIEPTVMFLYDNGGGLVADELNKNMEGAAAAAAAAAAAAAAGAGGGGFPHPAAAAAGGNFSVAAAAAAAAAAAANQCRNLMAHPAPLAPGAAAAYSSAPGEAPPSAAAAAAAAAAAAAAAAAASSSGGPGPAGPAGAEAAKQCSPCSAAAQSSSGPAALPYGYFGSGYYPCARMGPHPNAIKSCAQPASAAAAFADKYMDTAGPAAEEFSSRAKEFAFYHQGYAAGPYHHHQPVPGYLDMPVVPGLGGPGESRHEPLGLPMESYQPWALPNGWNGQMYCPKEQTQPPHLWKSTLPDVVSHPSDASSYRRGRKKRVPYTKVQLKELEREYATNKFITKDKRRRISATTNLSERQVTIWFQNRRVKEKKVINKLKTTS
Sequence of E3 ubiquitin-protein ligase XIAP (Homo sapiens) (P98170 whole entry, looked up): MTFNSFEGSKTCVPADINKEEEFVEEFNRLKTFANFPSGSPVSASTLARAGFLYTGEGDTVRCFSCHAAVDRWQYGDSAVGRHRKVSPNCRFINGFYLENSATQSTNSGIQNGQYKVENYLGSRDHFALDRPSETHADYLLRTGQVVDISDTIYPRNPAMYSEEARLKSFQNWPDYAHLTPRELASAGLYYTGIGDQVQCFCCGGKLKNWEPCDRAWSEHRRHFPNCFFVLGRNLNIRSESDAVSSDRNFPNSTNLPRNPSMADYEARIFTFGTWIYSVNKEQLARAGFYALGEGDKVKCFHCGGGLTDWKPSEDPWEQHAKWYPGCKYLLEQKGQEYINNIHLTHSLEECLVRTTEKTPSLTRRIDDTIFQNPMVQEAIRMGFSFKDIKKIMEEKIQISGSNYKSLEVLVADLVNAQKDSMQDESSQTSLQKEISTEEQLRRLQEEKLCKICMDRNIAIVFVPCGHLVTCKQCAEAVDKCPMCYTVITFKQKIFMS

Turning to `COc1ccc(C(=O)Nc2ccc3c(c2)[C@@]2(O[C@H](CCO)[C@@H]([Si](C)(C)c4ccc(OC)cc4)[C@@H]2C)C(=O)N3Cc2ccccc2)cc1`, the z-score in [1] was -2.52; in [2] it was -1.96 (inactive); in assay [3], -8.32 (active); in assay [5] it was 0.249 (inactive); in assay [6], 2.7 (inactive); in assay [7] it was -0.59 (inactive). In addition, the z-score was -0.927 (inactive) in [8]; -5.58 in [9]; -2.89 in assay [12]; -1.54 (inactive) in assay [13]; 0.0691 (inactive) in assay [14]; 0.518 (inactive) in [15]. Besides, the composite z-score is -0.687 (inactive) in assay [4], -0.131 in [10], 0.396 (inactive) in assay [11] and 0.466 in the assay on XIP peptide (Xip251-270).

Regarding `CC(C)NC(=O)[C@@H]1c2ccccc2C(=O)N(Cc2ccccc2C(F)(F)F)[C@H]1c1ccc(CO)cc1`, the z-score in [1] is 0.994; in assay [2] it was -0.249 (inactive); in [3], 0.711 (inactive); in [5] it was 0.441 (inactive); in assay [6], -0.227 (inactive); in assay [7], 0.296 (inactive). The z-score was 0.0644 (inactive) in assay [8]; 0.616 in [9]; -0.276 in [12]; -3.17 (inactive) in assay [13]; 0.41 (inactive) in assay [14]; 0.405 (inactive) in [15]. Moreover, the composite z-score in assay [4] was 0.0482 (inactive); in [10], -0.135; in assay [11] it was 0.483 (inactive); in the assay with XIP peptide (Xip251-270), 0.78.

In the case of `O=C1C[C@@](C(=O)NCc2ccccc2)(c2ccc([N+](=O)[O-])cc2)[C@@H](c2ccc(CO)cc2)N1C1CCCCC1`, the z-score in assay [1] was -0.563; in [2] it was -0.517 (inactive); in assay [3] it was -0.163 (inactive); in assay [5], -0.0654 (inactive); in [6], -1.02 (inactive); in [7] it was 0.639 (inactive). Also, the z-score in assay [8] is 1.46 (inactive); in [9], -0.0381; in [12], 0.469; in assay [13], -2.95 (inactive); in [14], -0.53 (inactive); in assay [15], -0.0661 (inactive). Also, the composite z-score is -1.58 (inactive) in assay [4], -0.031 in [10], 0.58 (inactive) in [11] and 0.607 in the assay on XIP peptide (Xip251-270).

With `O=C1O[C@@H](c2ccccc2)[C@@H](c2ccccc2)N2[C@@H](c3ccc(OCCO)cc3)[C@]3(C(=O)Nc4ccc(C#CCCO)cc43)[C@@H](C(=O)O)[C@H]12`, the z-score is -0.0464 in assay [1]; -0.718 (inactive) in assay [2]; 0.314 (inactive) in [3]; 0.185 (inactive) in assay [5]; 0.575 (inactive) in [6]; 0.932 (inactive) in assay [7]. Further, the z-score was 0.91 (inactive) in assay [8]; 0.104 in [9]; 0.612 in assay [12]; -5.86 (inactive) in assay [13]; -0.368 (inactive) in [14]; -0.451 (inactive) in assay [15]. In addition, the composite z-score is -1.25 (inactive) in [4], 0.104 in assay [10], 0.901 (inactive) in assay [11] and 0.443 in the assay on XIP peptide (Xip251-270).

Take `CC(C)N1C(=O)C[C@@](C(=O)NCCN2CCOCC2)(c2ccc([N+](=O)[O-])cc2)[C@H]1c1ccc(CO)cc1`: the z-score in assay [1] was 1.68; in assay [2], -1.39 (inactive); in assay [3] it was 0.795 (inactive); in [5] it was -0.838 (inactive); in assay [6], -0.291 (inactive); in assay [7] it was 0.0506 (inactive). In addition, the z-score in assay [8] is 0.445 (inactive); in [9] it was 1.23; in assay [12], 0.289; in assay [13], -2.52 (inactive); in [14] it was 0.159 (inactive); in assay [15], 0.451 (inactive). Moreover, the composite z-score in assay [4] was -0.1 (inactive); in assay [10], -0.0747; in assay [11] it was 0.534 (inactive); in the assay on XIP peptide (Xip251-270), 0.634.

With `Cc1ccc(S[C@]2(C(=O)NC(C)C)CC(=O)N(C3CCCCC3)[C@@H]2c2ccc(CO)cc2I)cc1`, the z-score in [1] was 0.748; in assay [2], 0.27 (inactive); in [3], -0.611 (inactive); in [5], 0.462 (inactive); in assay [6], 1.16 (inactive); in assay [7], 0.384 (inactive). Moreover, the z-score in assay [8] is -0.138 (inactive); in [9], -2.01; in assay [12], -1.31; in assay [13], -4.43 (inactive); in assay [14], 0.243 (inactive); in [15], 0.202 (inactive). Also, the composite z-score in assay [4] is 0.62 (inactive); in assay [10], -0.0559; in [11], 0.814 (inactive); with XIP peptide (Xip251-270), 0.864.

Take `CC(C)=CCCC=C(C)C(O)C1C=CC2C(=O)N(c3ccccc3)C(=O)C2N1Nc1ccc(C#N)cc1` (stereo not given): the z-score in assay [1] is -1.53; in assay [2], -0.101 (inactive); in assay [3] it was -1.79 (inactive); in [5] it was 1.36 (inactive); in assay [6], -1.63 (inactive); in [7], -0.0959 (inactive). In addition, the z-score is 0.65 (inactive) in assay [8]; -2.19 in assay [9]; 0.221 in assay [12]; 0.884 (inactive) in assay [13]; -0.0269 (inactive) in assay [14]; -0.294 (inactive) in assay [15]. Moreover, the composite z-score in assay [4] was -1.49 (inactive); in assay [10], 0.146; in assay [11] it was 1.1 (inactive); in the assay with XIP peptide (Xip251-270), 0.621.

For the compound `COc1cc(OC)c(C(O)C2C=CC3C(=O)N(c4ccccc4)C(=O)C3N2Nc2ccc(C(C)C)cc2)cc1Br` (stereo not given), the z-score in [1] was 0.092; in [2], -4.46 (inactive); in [3], -0.263 (inactive); in [5], 2.24 (inactive); in [6] it was 0.171 (inactive); in [7], 0.238 (inactive). Besides, the z-score was 0.48 (inactive) in assay [8]; 0.289 in [9]; -0.0986 in assay [12]; -1.37 (inactive) in assay [13]; -0.78 (inactive) in assay [14]; -0.639 (inactive) in [15]. The composite z-score is 0.145 (inactive) in [4], 0.0838 in assay [10], 0.242 (inactive) in assay [11] and 0.785 with XIP peptide (Xip251-270).

With `COc1ccc(C#Cc2ccc3c(c2)[C@]2(C(=O)N3)[C@H](C(=O)O)[C@H]3C(=O)O[C@H](c4ccccc4)[C@H](c4ccccc4)N3[C@@H]2c2ccccc2OCCO)cc1`, the z-score is -0.638 in [1]; 0.0196 (inactive) in [2]; -2.53 (inactive) in assay [3]; 3.23 (inactive) in [5]; 2.48 (inactive) in assay [6]; 0.761 (inactive) in [7]. Besides, the z-score in assay [8] was -0.183 (inactive); in [9] it was -5.64; in assay [12] it was -2.15; in assay [13] it was -3 (inactive); in [14] it was 0.135 (inactive); in assay [15], 0.175 (inactive). Besides, the composite z-score in [4] is -3.86 (inactive); in [10], 0.013; in assay [11], 1.89 (inactive); in the assay with XIP peptide (Xip251-270) it was 0.833.

For the compound `CC(C)NC(=O)[C@@]1(c2ccc([N+](=O)[O-])cc2)CC(=O)N(CC23CC4CC(CC(C4)C2)C3)[C@@H]1c1ccc(CO)cc1`, the z-score in assay [1] was -1.21; in [2] it was -0.692 (inactive); in assay [3], -2.06 (inactive); in assay [5], 0.792 (inactive); in assay [6] it was 0.311 (inactive); in assay [7], -0.502 (inactive). Besides, the z-score in assay [8] is -0.655 (inactive); in assay [9], -3.14; in [12], -0.948; in assay [13], -4.97 (inactive); in assay [14] it was 0.103 (inactive); in assay [15], 0.412 (inactive). Moreover, the composite z-score in [4] was -0.257 (inactive); in [10] it was -0.0295; in assay [11] it was 1.26 (inactive); in the assay with XIP peptide (Xip251-270) it was 0.918.
